Experimental data: PubChem BioAssay (Tox21)
Values joined by “and” are separate entries in the source; they are usually repeats but may differ in a detail not shown here. Equal entries are not always repeated. Records with an inconclusive call do not appear. Where a call stands in place of a potency, no number is given. Where a structure was tested more than once in an assay, its records may differ in their call. Active and inactive are the calls of the source. Unless noted, calls come from the whole dose curve; as a rule, active = well fitted curve in the direction sought with a large enough effect in the repeat runs; inconclusive = weak or mixed curves; inactive = no such curve, though single readings can be large; an effect the other way counts as inactive or inconclusive.

Tests used:
[1] = qHTS assay to identify aromatase inhibitors - cell viability counter screen (AID 743084);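 note: cells stimulated with testosterone during compound exposure; nearly all actives have a fitted effect of over 55% in size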; note: potency is the fitted concentration of half-maximal effect
[2] = molecular target: Aryl hydrocarbon receptor (Homo sapiens) (UniProt P35869); assay: qHTS assay to identify small molecule that activate the aryl hydrocarbon receptor (AhR) signaling pathway (AID 743085); note: nearly all actives have a fitted effect of over 15% in size; note: potency is the fitted concentration of half-maximal effect;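 for activation: HG2L7.5c1 human HepG2 liver cells with stably integrated DRE-driven firefly reporter; series mostly up to about 70 µM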
How it was run: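 Luminescence (ONE-Glo) from a dioxin-responsive-element luciferase reporter in HG2L7.5c1 HepG2 cells after 24 hr compound exposure at 37C; viability measured by CellTiter-Fluor fluorescence beforehand.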

[3] = qHTS assay to identify small molecule that activate the aryl hydrocarbon receptor (AhR) signaling pathway - cell viability counter screen (AID 743086);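 note: HepG2 liver cells carrying the AhR DRE luciferase reporter; series mostly up to about 70 µM; nearly all actives have a fitted effect of over 45% in size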
How it was run: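 HepG2-AhR-luc (HG2L7.5c1) cells, 4000/well, were preincubated 5 h at 37C, exposed to compound in qHTS format for 24 hr at 37C, then given CellTiter-Fluor for 30 min; viability was read as fluorescence in the reporter wells.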

[4] = molecular target: Peroxisome proliferator-activated receptor gamma (Homo sapiens) (UniProt P37231); assay: qHTS assay to identify small molecule agonists of the peroxisome proliferator-activated receptor gamma (PPARg) signaling pathway (AID 743094; active = well fitted activation curve with a large enough effect in the signal ratio in the repeat runs, not every such curve was filed as active; the % refers to the signal ratio)
How it was run: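 Fluorescence-based beta-lactamase readout in HEK293H PPARg UAS-bla cells after 17 h compound exposure (37C) and 1 h B/G FRET substrate incubation at room temperature.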

[5] = molecular target: Peroxisome proliferator-activated receptor gamma (Homo sapiens) (UniProt P37231); assay: qHTS assay to identify small molecule antagonists of the peroxisome proliferator-activated receptor gamma (PPARg) signaling pathway (AID 743191; calls by dose curve; note: nearly all actives have a fitted effect of over 30% in size; note: potency is the fitted concentration of half-maximal effect)
How it was run: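 GeneBLAzer PPARg UAS-bla HEK293H cells carrying a UAS-driven beta-lactamase reporter were plated at 3000 cells/well, preincubated 5 h at 37C, then given compound for 17 h at 37C; LiveBLAzer B/G FRET substrate was read after 1 h at room temperature.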

[6] = qHTS assay to identify small molecule antagonists of the peroxisome proliferator-activated receptor gamma (PPARg) signaling pathway - cell viability counter screen (AID 743194); note: nearly all actives have a fitted effect of over 55% in size
How it was run: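 PPARg-UAS-bla HEK293H cells were plated, rested 5 h at 37 C, then treated with compounds plus rosiglitazone (50 nM final) for 17 h at 37 C; viability was then read by CellTiter-Glo luminescence after 30 min at room temperature.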

[7] = qHTS assay for small molecule agonists of the antioxidant response element (ARE) signaling pathway (AID 743202; active = well fitted activation curve with a large enough effect in the signal ratio in the repeat runs, not every such curve was filed as active; the % refers to the signal ratio; note: potency is the fitted concentration of half-maximal effect)
How it was run: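 Steps: seed ARE-bla HepG2 cells (2,000/well); incubate 5 h at 37 C; add compounds by pin tool; incubate 16 h at 37 C; add FRET substrate; read fluorescence after 2 h at RT.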

[8] = qHTS assay for small molecule agonists of the antioxidant response element (ARE) signaling pathway - cell viability counter screen (AID 743203; calls by dose curve; note: nearly all actives have a fitted effect of over 55% in size; note: potency is the fitted concentration of half-maximal effect)
How it was run: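 Parallel cytotoxicity read-out for the ARE-bla screen: HepG2 reporter cells, 16 hrs with compounds, then CellTiter-Glo luminescence.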

[9] = qHTS assay for small molecule activators of the heat shock response signaling pathway - cell viability counter screen (AID 743209); note: nearly all actives have a fitted effect of over 50% in size; note: potency is the fitted concentration of half-maximal effect
How it was run: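 To flag cytotoxic compounds, HSE-bla HeLa cells plated at 1500 cells/well were dosed for 5 h at 37 C, followed by the reporter FRET read and then CellTiter-Glo, with luminescence recorded 30 min after reagent addition.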

[10] = qHTS assay for small molecule activators of the heat shock response signaling pathway (AID 743210; active = well fitted activation curve with a large enough effect in the signal ratio in the repeat runs, with a control signal flat, not every such curve was filed as active; the % refers to the signal ratio;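 note: HeLa cells with beta-lactamase reporter driven by heat shock elements; series mostly up to about 63 µM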)
How it was run: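 Activation of heat shock element-controlled beta-lactamase expression is measured in HeLa cells by LiveBLAzer FRET fluorescence, with compound exposure lasting 5 h at 37 C and substrate loading 2.5 h at room temperature.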

[11] = qHTS assay to identify small molecule agonists of the peroxisome proliferator-activated receptor delta (PPARd) signaling pathway - cell viability counter screen (AID 743211); note: nearly all actives have a fitted effect of over 55% in size; note: potency is the fitted concentration of half-maximal effect
How it was run: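 Viability was measured as CellTiter-Glo luminescence (30 min, room temperature) in the same wells as the beta-lactamase readout. GeneBLAzer PPARd UAS-bla HEK293H cells received compound after 5 h plating and were incubated 17 h at 37 C.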

[12] = qHTS assay to identify small molecule antagonists of the peroxisome proliferator-activated receptor delta (PPARd) signaling pathway - cell viability counter screen (AID 743213); note: nearly all actives have a fitted effect of over 50% in size
How it was run: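 Agonist-stimulated (L165041, 300 nM final) HEK293H PPARd UAS-bla cells are exposed to compounds for 17 h at 37 C, and ATP-based luminescence (CellTiter-Glo) from the same wells reports cytotoxicity.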

[13] = qHTS assay to identify small molecule agonists of the farnesoid-X-receptor (FXR) signaling pathway - cell viability counter screen (AID 743218); note: nearly all actives have a fitted effect of over 45% in size; note: potency is the fitted concentration of half-maximal effect
How it was run: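 Same-well cytotoxicity check on FXR-UAS-bla HEK 293T cells: 5 h attachment, 16 h compound at 37 C, CellTiter-Glo luminescence read at room temperature after 30 min.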

[14] = qHTS assay to identify small molecule antagonists of the farnesoid-X-receptor (FXR) signaling pathway - cell viability counter screen (AID 743221; active = well fitted cell-killing curve with a large enough effect in the repeat runs, not every such curve was filed as active; note: nearly all actives have a fitted effect of over 50% in size; note: potency is the fitted concentration of half-maximal effect)
How it was run: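 Cytotoxicity counter screen run in the FXR-bla reporter wells: HEK 293T cells exposed to compound with 50 uM (final) chenodeoxycholic acid for 16 h, 37 C, then viability measured by CellTiter-Glo luminescence after 30 min, room temperature.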

[15] = molecular target: Peroxisome proliferator-activated receptor delta (Homo sapiens) (UniProt Q03181); assay: qHTS assay to identify small molecule agonists of the peroxisome proliferator-activated receptor delta (PPARd) signaling pathway (AID 743212; calls by dose curve)
How it was run: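 Cells expressing a UAS-driven beta-lactamase reporter (PPARd-bla HEK293H) were given test compounds after a 5 h settle and kept at 37 C. Reporter activity was then measured as FRET fluorescence using LiveBLAzer B/G substrate.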

[16] = molecular target: Peroxisome proliferator-activated receptor delta (Homo sapiens) (UniProt Q03181); assay: qHTS assay to identify small molecule antagonists of the peroxisome proliferator-activated receptor delta (PPARd) signaling pathway (AID 743215; active = well fitted inhibition curve with a large enough effect in the signal ratio in the repeat runs, not every such curve was filed as active; the % refers to the signal ratio; note: series mostly up to about 62 µM)
How it was run: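 Screen format: qHTS, antagonist mode. HEK293H PPARd-bla cells received compound and 300 nM L165041 (final), 17 h, 37 C. Beta-lactamase detected via FRET substrate fluorescence, 2 h, room temperature.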

[17] = molecular target: Vitamin D3 receptor (Homo sapiens) (UniProt P11473); assay: qHTS assay to identify small molecule agonists of the vitamin D receptor (VDR) signaling pathway (AID 743222; calls by dose curve)
How it was run: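 Using LiveBLAzer B/G FRET detection, agonism was scored in VDR-bla cells exposed overnight (16 h, 37C) to DMSO-dissolved compounds; substrate incubation was 2 h at room temperature.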

[18] = molecular target: Vitamin D3 receptor (Homo sapiens) (UniProt P11473); assay: qHTS assay to identify small molecule antagonists of the vitamin D receptor (VDR) signaling pathway (AID 743223; active = well fitted inhibition curve with a large enough effect in the signal ratio in the repeat runs, not every such curve was filed as active; the % refers to the signal ratio)
How it was run: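 Antagonist mode: compound added to VDR-bla cells alongside agonist 1alpha,25-dihydroxyvitamin D3 (3 nM final), incubation 16 h at 37C. Read-out is LiveBLAzer FRET fluorescence, 2 h at room temperature.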

[19] = molecular target: Bile acid receptor (Homo sapiens) (UniProt Q96RI1); assay: qHTS assay to identify small molecule antagonists of the farnesoid-X-receptor (FXR) signaling pathway (AID 743217; active = well fitted inhibition curve with a large enough effect in the signal ratio in the repeat runs, not every such curve was filed as active; the % refers to the signal ratio)
How it was run: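 Quantitative HTS, beta-lactamase reporter format: FXR-UAS-bla HEK 293T cells co-treated 16 h at 37 °C with compounds and 50 uM final chenodeoxycholic acid, then read by B/G FRET fluorescence.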

[20] = molecular target: Bile acid receptor (Homo sapiens) (UniProt Q96RI1); assay: qHTS assay to identify small molecule agonists of the farnesoid-X-receptor (FXR) signaling pathway (AID 743220; active = well fitted activation curve with a large enough effect in the signal ratio in the repeat runs, not every such curve was filed as active; the % refers to the signal ratio)
How it was run: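 FXR-UAS-bla HEK 293T cells carrying a UAS-driven beta-lactamase reporter were plated for 5 h at 37C/5% CO2, then exposed to DMSO-dissolved Tox21 10K compounds for 16 h at 37C. A LiveBLAzer B/G FRET substrate was loaded for 2 h at room temperature before fluorescence reading.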

Chain of Peroxisome proliferator-activated receptor delta (Homo sapiens) (Q03181 whole entry, looked up): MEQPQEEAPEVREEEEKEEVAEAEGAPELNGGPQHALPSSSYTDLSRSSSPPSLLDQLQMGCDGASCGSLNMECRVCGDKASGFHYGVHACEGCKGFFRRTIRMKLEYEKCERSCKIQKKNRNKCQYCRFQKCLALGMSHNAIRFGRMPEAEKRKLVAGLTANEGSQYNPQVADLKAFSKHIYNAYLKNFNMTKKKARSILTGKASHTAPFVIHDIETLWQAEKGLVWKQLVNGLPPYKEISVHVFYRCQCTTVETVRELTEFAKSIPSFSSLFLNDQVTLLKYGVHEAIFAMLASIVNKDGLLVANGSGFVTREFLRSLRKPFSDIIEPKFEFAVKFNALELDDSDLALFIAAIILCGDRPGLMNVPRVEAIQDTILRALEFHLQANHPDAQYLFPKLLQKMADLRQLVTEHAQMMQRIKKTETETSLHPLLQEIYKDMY
Chain of Vitamin D3 receptor (Homo sapiens) (P11473 whole entry, looked up): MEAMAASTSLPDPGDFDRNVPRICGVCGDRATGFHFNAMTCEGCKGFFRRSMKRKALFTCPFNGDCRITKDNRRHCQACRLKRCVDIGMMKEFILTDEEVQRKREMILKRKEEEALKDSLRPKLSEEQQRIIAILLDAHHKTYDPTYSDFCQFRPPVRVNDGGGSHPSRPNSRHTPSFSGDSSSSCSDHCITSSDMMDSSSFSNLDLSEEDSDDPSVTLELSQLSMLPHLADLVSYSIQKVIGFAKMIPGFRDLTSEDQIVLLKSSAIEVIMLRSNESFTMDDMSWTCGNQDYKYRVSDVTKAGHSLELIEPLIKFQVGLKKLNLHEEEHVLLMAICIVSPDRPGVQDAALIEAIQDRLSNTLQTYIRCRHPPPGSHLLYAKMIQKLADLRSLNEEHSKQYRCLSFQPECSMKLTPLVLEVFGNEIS
Chain of Bile acid receptor (Homo sapiens) (Q96RI1 whole entry, looked up): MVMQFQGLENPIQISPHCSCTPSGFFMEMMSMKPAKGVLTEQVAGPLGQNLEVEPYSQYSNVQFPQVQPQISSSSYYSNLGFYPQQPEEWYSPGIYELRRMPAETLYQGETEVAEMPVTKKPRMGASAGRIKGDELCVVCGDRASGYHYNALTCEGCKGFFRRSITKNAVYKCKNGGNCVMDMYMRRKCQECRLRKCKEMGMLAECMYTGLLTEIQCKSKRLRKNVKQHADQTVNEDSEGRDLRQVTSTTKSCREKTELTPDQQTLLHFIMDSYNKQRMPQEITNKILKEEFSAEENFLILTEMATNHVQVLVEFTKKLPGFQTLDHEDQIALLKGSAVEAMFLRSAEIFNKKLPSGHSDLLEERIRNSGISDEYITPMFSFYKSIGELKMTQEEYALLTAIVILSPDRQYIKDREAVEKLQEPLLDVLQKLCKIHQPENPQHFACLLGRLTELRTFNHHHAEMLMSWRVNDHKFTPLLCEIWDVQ
Chain of Peroxisome proliferator-activated receptor gamma (Homo sapiens) (P37231 whole entry, looked up): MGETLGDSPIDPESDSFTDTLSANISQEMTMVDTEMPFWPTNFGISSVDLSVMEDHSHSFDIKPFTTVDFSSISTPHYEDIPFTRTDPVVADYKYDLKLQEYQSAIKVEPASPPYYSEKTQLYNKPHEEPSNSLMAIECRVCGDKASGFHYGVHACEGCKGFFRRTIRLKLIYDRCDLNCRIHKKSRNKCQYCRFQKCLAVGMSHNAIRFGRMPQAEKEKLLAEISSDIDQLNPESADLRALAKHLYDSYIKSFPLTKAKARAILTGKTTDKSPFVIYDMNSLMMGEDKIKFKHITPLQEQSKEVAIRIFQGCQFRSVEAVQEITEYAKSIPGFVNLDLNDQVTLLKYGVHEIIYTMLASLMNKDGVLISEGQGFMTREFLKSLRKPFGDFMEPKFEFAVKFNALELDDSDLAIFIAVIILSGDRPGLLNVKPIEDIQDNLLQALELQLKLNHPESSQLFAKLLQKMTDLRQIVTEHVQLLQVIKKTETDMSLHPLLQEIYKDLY
Chain of Aryl hydrocarbon receptor (Homo sapiens) (P35869 whole entry, looked up): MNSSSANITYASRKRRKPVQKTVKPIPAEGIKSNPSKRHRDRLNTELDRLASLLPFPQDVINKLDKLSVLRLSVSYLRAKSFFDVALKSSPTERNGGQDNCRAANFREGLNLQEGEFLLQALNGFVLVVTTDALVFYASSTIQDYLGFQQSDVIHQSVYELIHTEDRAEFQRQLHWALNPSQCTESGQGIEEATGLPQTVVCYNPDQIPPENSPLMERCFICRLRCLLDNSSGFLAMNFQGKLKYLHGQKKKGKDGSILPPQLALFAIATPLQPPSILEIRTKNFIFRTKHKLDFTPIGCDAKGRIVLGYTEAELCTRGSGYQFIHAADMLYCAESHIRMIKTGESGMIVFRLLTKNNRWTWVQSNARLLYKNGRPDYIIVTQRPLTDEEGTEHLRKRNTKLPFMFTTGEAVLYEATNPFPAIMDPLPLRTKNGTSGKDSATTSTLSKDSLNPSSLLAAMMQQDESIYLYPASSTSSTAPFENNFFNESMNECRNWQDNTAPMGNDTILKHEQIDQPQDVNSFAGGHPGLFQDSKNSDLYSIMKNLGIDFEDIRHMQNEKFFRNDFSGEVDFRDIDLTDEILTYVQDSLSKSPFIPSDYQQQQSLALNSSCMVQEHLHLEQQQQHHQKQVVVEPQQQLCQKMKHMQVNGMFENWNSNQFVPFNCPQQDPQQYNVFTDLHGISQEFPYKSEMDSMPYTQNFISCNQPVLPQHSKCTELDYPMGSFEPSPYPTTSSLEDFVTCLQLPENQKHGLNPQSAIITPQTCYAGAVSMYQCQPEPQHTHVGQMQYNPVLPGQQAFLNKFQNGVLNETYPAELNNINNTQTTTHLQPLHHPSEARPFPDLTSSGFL

| SMILES | Potency [1] | Potency [2] | outcome [3] | outcome [4] | Potency [5] | outcome [6] | Potency [7] | Potency [8] | Potency [9] | Potency [10] | Potency [11] | outcome [12] | Potency [13] | Potency [14] | outcome [15] | outcome [16] | outcome [17] | outcome [18] | outcome [19] | outcome [20] |
| --- | --- | --- | --- | --- | --- | --- | --- | --- | --- | --- | --- | --- | --- | --- | --- | --- | --- | --- | --- | --- |
| O=P1(NCCCl)OCCCN1CCCl (centres undefined) | inactive | inactive | inactive | inactive | inactive | inactive | inactive | inactive | inactive | inactive | inactive | inactive | inactive | inactive |  |  |  |  |  |  |
| O=C(O)COc1ccccc1 | inactive | inactive | inactive | inactive | inactive | inactive | inactive | inactive | inactive | inactive | inactive | inactive | inactive | inactive | inactive | inactive | inactive | inactive |  |  |
| Oc1c(Br)cc(Br)cc1Br | inactive | inactive | inactive | inactive | 43.7 µM (active) | inactive | 15.4 µM (active) | inactive | inactive | inactive | inactive | inactive | inactive | inactive | inactive | inactive |  |  |  |  |
| CNC(=O)O/N=C/C(C)(C)S(C)(=O)=O | inactive | inactive | inactive | inactive | inactive | inactive | inactive | inactive | inactive | inactive | inactive | inactive | inactive | inactive |  |  |  |  |  |  |
| O=C(O)CCCc1ccc(N(CCCl)CCCl)cc1 | inactive and 30.6 µM (active) | inactive | inactive | inactive | inactive | inactive | inactive | inactive | inactive | inactive | inactive | inactive | inactive | inactive | inactive | inactive | inactive | inactive | inactive | inactive |
| Cc1cc(O)ccc1Cl | inactive | inactive | inactive | inactive | inactive | inactive | inactive | inactive | inactive | inactive | inactive | inactive | inactive | inactive | inactive | inactive | inactive | inactive | inactive | inactive |
| COS(=O)(=O)OC | inactive | inactive | inactive | inactive | inactive | inactive | inactive | inactive | inactive | inactive | inactive | inactive | inactive | inactive | inactive | inactive | inactive | inactive |  |  |
| CNC(=O)O/N=C(\SC)C(=O)N(C)C | inactive | inactive | inactive | inactive | inactive | inactive | inactive | inactive | inactive | inactive | inactive | inactive | inactive | inactive | inactive | inactive | inactive | inactive |  |  |
| CCOP(=S)(OCC)Oc1cc(C)nc(C(C)C)n1 | inactive and 27.3 µM (active) | inactive and 6.86 µM (active) | inactive | inactive | inactive | inactive | inactive | inactive and 54.5 µM (active) | inactive and 43.6 µM (active) | inactive | inactive and 54.9 µM (active) | inactive | inactive and 49 µM (active) | inactive and 43.6 µM (active) | inactive | inactive |  |  |  |  |
| COP(=S)(OC)Oc1ccc(SC)c(C)c1 | inactive | 26.6 µM (active) and 30.3 µM (active) and 24.3 µM (active) | inactive | inactive | inactive | inactive | inactive | inactive | inactive | inactive | inactive | inactive | inactive | inactive | inactive | inactive | inactive | inactive |  |  |
| c1ccc2c(c1)CCCC2 | inactive | inactive | inactive | inactive | inactive | inactive | inactive | inactive | inactive | inactive | inactive | inactive | inactive | inactive |  |  | inactive | inactive | inactive | inactive |
| ClCCOCCCl | inactive | inactive | inactive | inactive | inactive | inactive | inactive | inactive | inactive | inactive | inactive | inactive | inactive | inactive | inactive | inactive |  |  | inactive | inactive |
| N#CN=C(N)N | inactive | inactive | inactive | inactive | inactive | inactive | inactive | inactive | inactive | inactive | inactive | inactive | inactive | inactive | inactive | inactive | inactive | inactive | inactive | inactive |
| CN(C)C(=O)Nc1cccc(C(F)(F)F)c1 | inactive | inactive | inactive | inactive | inactive | inactive | inactive | inactive | inactive | inactive | inactive | inactive | inactive | inactive | inactive | inactive | inactive | inactive |  |  |
| CC(=O)/C=C/c1ccccc1 | inactive | inactive | inactive | inactive | inactive | inactive | inactive | inactive | inactive | inactive | inactive | inactive | inactive | inactive | inactive | inactive | inactive | inactive |  |  |
